Reference: PubChem BioAssay AID652126 (The Scripps Research Institute Molecular Screening Center, 2013)
Hit rate of the full screen: of about 370,000 compounds, about 3,700 (1%) were called active.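 The calls were made as follows: active = activation above the mean over all tested compounds plus 3 SD (cut at about 0.9% in these data); inactive = the rest.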 This excerpt belongs to a sample that is enriched for actives.

test system: Nuclear hormone receptor DAF-12 (Strongyloides stercoralis); experiment: S. stercoralis DAF-12 nuclear receptor activators, primary screen, cell-based, luminescence, HEK293, GRIP1 co-expression, lit1-tk-luc (AID 652126); conditions: HEK293 ssDAF-12/GRIP1 lit1-tk-luc reporter, at 6.8 µM, active compounds read high, % of 3 µM dafachronic acid response;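 also: 0% = DMSO-only wells and 100% = 3 µM delta7-dafachronic acid wells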

| Compound | activation |
| --- | --- |
| O=C(Nc1ccccc1)N1CCN(Cc2nc3ccccc3c(=O)[nH]2)CC1 | -0.67% (inactive) |
| Cc1cccc(/C(N)=N/OC(=O)c2ccccc2Cl)c1 | 1.96% (active) |
| Cc1ccc(C2=CCN(C)C(=O)N2c2ccc(Cl)cc2)cc1 | -0.59% (inactive) |
| Clc1ccc(-n2c(SC/C=C/c3ccccc3)nnc2-c2ccco2)cc1 | -1.68% (inactive) |
| Cc1ccc(S(=O)(=O)N2CCN(CC(=O)N/N=C/c3ccc(Br)s3)CC2)cc1 | -1.5% (inactive) |
| CCOC(=O)c1c(N)sc2c1CCCC2=O | 1.3% (active) |
| NC(=O)c1c(NC(=O)c2ccccc2)sc2c1CCCC2 | 2.15% (active) |
| CCc1ccc2[nH]c(=O)c(Cc3ccccc3)c(O)c2c1 | -1.02% (inactive) |
| Cc1cccc2c1N(CCOc1ccccc1)C(=O)C2=O | -1.52% (inactive) |
| O=C(Nc1cccc(Cl)c1)OC1CC2CC1[C@H]1CCCCN1[C@H]2Cc1ccccc1 (some centres not stated) | -1.06% (inactive) |
| CN(C)CCNC(=O)c1ccc(Cl)c2cc3ccccc3nc12 | 2.74% (active) |
| Cc1cc(NS(=O)(=O)c2ccc(NC(=O)CSc3nnc(SCc4ccc(F)cc4)s3)cc2)nc(C)n1 | -1.33% (inactive) |
| Cc1ccc(NC(=O)C2(N3CCC3=O)CCCCC2)cc1 | -0.98% (inactive) |
| O=C(Nc1ccccc1C(=O)N1CCOCC1)c1ccc(Cl)cc1 | -1.32% (inactive) |
| COC(=O)c1ccccc1-n1cc(COC(=O)NCCc2ccccc2)nn1 | -1.12% (inactive) |
| COc1ccccc1C(=O)COC(=O)CSCC(=O)Nc1cc(C)on1 | 1.36% (active) |
| CN1[C@H](Cc2ccccc2)COc2cccc(N3CCSCC3)c2S1(=O)=O | -0.12% (inactive) |
| O=C(O)c1n[nH]nc1-c1ccccc1 | -1.32% (inactive) |
| COc1cccc(N(C)C(=O)[C@@H](C)[C@@H](O)c2ccc3ccccc3c2)c1 | -1.07% (inactive) |
| C=C(C)C#CC(Cc1ccccc1)N(CC1CC1)/C(N)=N/C(=O)OCc1ccccc1 (configuration not stated) | -1.98% (inactive) |
| CCOc1ncccc1C(=O)Nc1ccc(S(=O)(=O)Nc2nc(C)cc(C)n2)cc1 | -0.22% (inactive) |
| COc1ccc(CC(=O)NCc2nnc(SCC(=O)Nc3ncc(C)s3)n2C)cc1 | -1.52% (inactive) |

| Compound | activation |
| --- | --- |
| COC(=O)[C@]12C[C@H](CC(=O)NCC34CC5CC(CC(C5)C3)C4)C(=O)N(Cc3ccc(Cl)cc3Cl)C1=C[C@H](COCc1ccccc1)O[C@@H]2C | -0.9% (inactive) |
| Cc1ccc(NC(=O)c2ccc(Cl)nc2)cc1S(=O)(=O)N1CCOCC1 | -1.53% (inactive) |
| COC(=O)c1cc(S(=O)(=O)N2CCN(C(=O)C3CCCO3)CC2)cn1C (configuration not stated) | -1.3% (inactive) |
| Cc1c(NC(=O)CN(C)CC(=O)Nc2ccc(F)c(F)c2F)c(=O)n(-c2ccccc2)n1C | -0.43% (inactive) |
| Cc1cccc(-n2c(O)c(C=Nc3ccccc3N)c(=O)[nH]c2=O)c1 | 1.8% (active) |
| Cc1cc(N)n2nc(-c3ccc(C(C)(C)C)cc3)cc2n1 | 2.97% (active) |
| Cc1cc(C)n2ncc(C(=O)Nc3ccc4c(c3)OCCO4)c2n1 | -1.35% (inactive) |
| COc1ccc([C@H]2CC(=O)C=C(c3ccc(C)cc3)C2)cc1 | -0.86% (inactive) |
| c1coc(CCNc2ncnc3ccc(-c4ccc5c(c4)OCO5)cc23)c1 | -0.09% (inactive) |
| COc1ccc(/C=C/c2c(-c3cccc(C)c3)oc3ccc(-c4ccc5c(c4)OCO5)cc23)cc1 | -1.12% (inactive) |
| N#CC(=C1SC=CS1)c1nc(-c2ccccc2)cs1 | 0.19% (inactive) |
| COC(=O)c1ccc(NC(=S)Nc2cccc(C)n2)cc1 | -0.35% (inactive) |
| O=C1CC(c2ccc3c(c2)OCO3)N=C2N(CC3CC3)C/C(=C/c3ccccc3)N12 (configuration not stated) | -1.93% (inactive) |
| CC(NC(=O)c1ccccc1SCC(=O)N1CCCC1)c1ccccc1 (configuration not stated) | -0.47% (inactive) |
| Cc1ccc(CSc2nnc(SCC(=O)NN=Cc3cc(Br)ccc3F)s2)cc1 | -1.54% (inactive) |
| CSc1ccc(C=Nn2c(-c3ccc(F)cc3)n[nH]c2=S)cc1 | -1.67% (inactive) |
| O=C1CCC2(CCC(c3ccc(Cl)cc3)CC2)N1CCO (configuration not stated) | -1.42% (inactive) |
| CCCCNC(=O)C[C@H]1C(=O)N(Cc2ccc(OC)cc2)C2=CCCC[C@@]21C(=O)OCC | -0.84% (inactive) |
| CCOC(=O)c1c(NC(=S)SC)sc(C(=O)N2CCc3ccccc3C2)c1C | -0.64% (inactive) |
| O=C(NC(=O)c1ccccc1)Nc1ccccc1O | 2.39% (active) |
| COc1cc(/C=C/C(=O)n2cnc3ccccc32)cc(OC)c1OC | -2.15% (inactive) |
| N#CCC[C@H]1CC[C@]2(CCCN(Cc3ccc(Cl)cc3)C2)O1 | -1.32% (inactive) |

| Compound | activation |
| --- | --- |
| NC(=O)CSc1c[nH]c2ccccc12 | 1.11% (active) |
| COc1ccc2c(C(C)c3ccc(N)cc3)cn(C)c2c1 (configuration not stated) | -0.41% (inactive) |
| COc1ccccc1NC(=O)c1c(Br)cnn1C | -1.57% (inactive) |
| CCOC(=O)C(=O)N(Cc1ccccc1)c1ccccc1C(=O)Nc1cc(OC)ccc1OC | -1.83% (inactive) |
| COc1ccc(-n2c(SCC(=O)NC3CCCC3)nnc2-c2ccncc2)cc1 | -0.71% (inactive) |
| CC(C)C(=O)Nc1c(C(=O)c2ccc(F)cc2)oc2ccccc12 | -0.79% (inactive) |
| COc1ccc(Cl)cc1NC(=O)C(C)N1CCc2ccccc21 (configuration not stated) | -1.48% (inactive) |
| O=C(Nc1ccc(Cl)cc1)Nc1ccc(Oc2cccnc2)nc1 | -1.82% (inactive) |
| COC(=O)c1ccc(-n2cnc3ccccc32)nc1 | -0.78% (inactive) |
| O=C(CSc1nnc(COc2ccccc2)n1Cc1ccco1)c1ccc2ccccc2c1 | -1.35% (inactive) |
| COC(=O)c1cccc(Cn2ccc3ccc(-c4ccc5ccn(C(=O)C6CCCCC6)c5c4)cc32)c1 | -1.1% (inactive) |
| COC(=O)c1sccc1N/N=C(\C)c1ccc(F)c(Cl)c1 | -1% (inactive) |
| O=C(Nc1ccc(Cl)cc1)C1c2cccc[n+]2CC(=O)N1Cc1ccc2c(c1)OCO2 (configuration not stated) | 2.86% (active) |
| Clc1ccc(Nc2nc(-c3cccs3)cs2)nc1 | 1.83% (active) |
| OCCC1CN(Cc2ccc(Oc3ncccn3)cc2)CCN1CCc1ccccc1 (configuration not stated) | -0.5% (inactive) |
| COc1ccc(C(=O)Nc2ccnn2C2CCN(Cc3ccncc3)CC2)cc1 | -0.78% (inactive) |
| C=CCN1C(=O)[C@@H](CC(=O)N2CCN(C(=O)OCC)CC2)[C@]2(C(=O)OCC)CCCCC/C=C/12 | -1.02% (inactive) |
| COc1ccc(NC(=S)N2N=CCC2c2ccccc2)cc1 (configuration not stated) | 0.28% (inactive) |
| COc1ccc(CN(CCN2CCOCC2)C(=O)c2ccc(C)cc2)cc1OC | -0.08% (inactive) |
| CCCCOCCCNC(=O)C[C@H]1C[C@@]2(C(=O)OC)C(=C[C@H](C(C)(C)C)O[C@@H]2C)N(CCc2ccc(OC)c(OC)c2)C1=O | -1.19% (inactive) |
| O=S1(=O)c2ccc(Br)cc2OC[C@@H](Cc2ccccc2)N1Cc1cn(Cc2ccco2)nn1 | -1.35% (inactive) |
| CCn1c(=O)n2n(c1=O)[C@@]1(C=C3CCCC[C@H]32)N=C(NC(=O)c2ccccc2)N(Cc2ccccc2)[C@H]1Cc1ccccc1 | -1.66% (inactive) |

| Compound | activation |
| --- | --- |
| COc1ccc(C(=O)O/N=C(\N)c2ccccn2)cc1[N+](=O)[O-] | 1.15% (active) |
| Cc1ccc(NC(=O)Nc2cccnc2)cc1 | 1.08% (active) |
| COc1ccc(N2CCN(CCNS(=O)(=O)c3ccc(Cl)s3)CC2)cc1 | -0.86% (inactive) |
| Brc1ccc2nc(N3CCCC3)sc2c1 | 1.8% (active) |
| COc1ccc(C2=Nc3cc(C)ccc3OC2)cc1 | 1.43% (active) |
| O=C(NC1CCC1)c1ccc(C#Cc2cccc(F)c2)c[n+]1[O-] | -1.07% (inactive) |
| O=C(CSc1nc2ccccc2n1Cc1ccccc1)NNC(=S)Nc1ccccc1 | -1.45% (inactive) |
| CCC(CO)Nc1cccc2c1S(=O)(=O)N(Cc1cn(Cc3ccccc3C(F)(F)F)nn1)Cc1ccccc1O2 (configuration not stated) | -1.78% (inactive) |
| O=C(CN1CCSCC1)N/N=C/c1ccc(F)cc1F | -1.01% (inactive) |
| C=CCN1C(=O)[C@@H](CC(=O)NCC2CCCCC2)[C@]2(C(=O)OC)CCCCC=C12 | -1.59% (inactive) |
| O=C(O)c1cccc(N=NN2CCCCCC2)c1 | 1.23% (active) |
| COc1ccc(C(=O)CSc2nnc(-c3cnccn3)n2-c2ccc(C)cc2)cc1 | -1.18% (inactive) |
| O=C(CN1C(=O)C2C3C=CC(C3)C2C1=O)Nc1nc(-c2ccccn2)cs1 (configuration not stated) | 0.32% (inactive) |
| S=C1NC(c2ccccc2)=NCN1c1ccc(Br)cc1 | -0.91% (inactive) |
| CCn1c(SCC(C)=O)nc2sc3c(c2c1=O)CCCC3 | -2.16% (inactive) |
| COc1ccccc1S(=O)(=O)NCc1ccc(C(=O)N(C)Cc2ccc(F)cc2)cc1 | -1.02% (inactive) |
| CCCCn1c(SCC(=O)NCC2CCCO2)nc2ccc(N3CCOCC3)cc2c1=O (configuration not stated) | -1.75% (inactive) |
| O=C(CN1CCC(NC(=O)NCc2ccccc2)CC1)Nc1ccc2c(c1)OCCO2 | -1.37% (inactive) |
| C/C(=N/NC(=O)c1ccc(Br)o1)c1ccc(C)o1 | 1.57% (active) |
| COc1ccc(NC(=O)CC2C(=O)OCC3CCCCN32)cc1Cl (configuration not stated) | -1.7% (inactive) |
| COc1ccc(CN2C/C(=C/c3ccccc3)N3C(=O)C[C@@H](c4ccccc4)N=C23)c(OC)c1 | -1.31% (inactive) |
